PubChem BioAssay (NCATS)
Inconclusive results are not listed. Activity calls are given as the source filed them. The call rests on the fitted dose curve; in most records, active means well fitted curve in the direction sought with a large enough effect; inconclusive means small, poorly fitted or top-dose-only effect, or another doubt; inactive means no such curve, though single readings can be large; an effect the other way counts as inactive or inconclusive.

Experiments:
[1] = target: Arylsulfatase A (Homo sapiens) (UniProt P15289); assay: qHTS screen for enhancers of Arylsulfatase A (ASA1): LOPAC Validation Assay (AID 720538)
Summary of the method: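 SV40-transformed fibroblasts from an MLD patient (ASA-I179S) were treated with compound for 48 h at 37 C. They were then lysed with 0.5 mM pNCS substrate (final) for 14 h at room temperature and stopped with NaOH; signal read by fluorescence (Ex 525/Em 598 nm), with increase denoting enhanced activity.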

[2] = qHTS for compounds that reverse cellular toxicity of Amyloid beta (A-beta) peptide in yeast: LOPAC Validation Assay (AID 720559)
Summary of the method: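 Yeast expressing toxic A-beta grown with pinned compounds at 30 C for 48 hr. Growth measured as absorbance at 600 nm; data normalized to DMSO and to an equimolar FeCl3/clioquinol mixture as positive control.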

[3] = qHTS for Activators of Parkin Expression: LOPAC Validation Assay (NLuc Reporter) (AID 720572)
Summary of the method: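 Neuronal cells with a Parkin promoter-driven FLuc/NLuc coincidence reporter were treated 24 h at 37 C in 7-point dose response (LOPAC). NLuc luminescence read after FLuc; signals normalized to DMSO and positive control (100%).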

[4] = qHTS for Activators of Parkin Expression: LOPAC Validation Assay (FLuc Reporter) (AID 720573)
Summary of the method: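 Neuronal cell line stably expressing FLuc/NLuc coincidence reporter under the Parkin promoter, 1,500 cells/well, dosed 24 h after seeding in 7-point series for 24 h at 37 C. FLuc luminescence read; normalized to DMSO and positive control (100%).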

Measured: Potency

Arylsulfatase A (Homo sapiens), sequence (P15289 whole entry, looked up): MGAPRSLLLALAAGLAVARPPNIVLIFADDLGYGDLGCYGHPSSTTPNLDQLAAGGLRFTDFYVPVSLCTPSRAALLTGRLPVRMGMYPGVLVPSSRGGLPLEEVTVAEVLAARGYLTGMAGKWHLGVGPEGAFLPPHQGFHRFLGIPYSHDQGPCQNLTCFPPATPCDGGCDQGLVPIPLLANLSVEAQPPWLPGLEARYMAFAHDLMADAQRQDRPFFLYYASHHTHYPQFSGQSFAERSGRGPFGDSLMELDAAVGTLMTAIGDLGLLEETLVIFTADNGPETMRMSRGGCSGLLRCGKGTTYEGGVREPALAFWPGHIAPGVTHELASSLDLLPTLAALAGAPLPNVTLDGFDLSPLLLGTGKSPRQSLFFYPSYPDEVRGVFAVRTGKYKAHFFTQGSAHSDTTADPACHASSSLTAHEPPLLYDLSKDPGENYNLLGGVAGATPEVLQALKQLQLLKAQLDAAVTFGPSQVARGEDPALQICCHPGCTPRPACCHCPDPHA

C=CCNc1ncnc2ccc(Br)cc12
inactive: [1] | [2] | [3] | [4]

NC(N)=N[C@@H](CCC(=O)O)C(=O)O
inactive: [1] | [2] | [3] | [4]

O=C(c1ccc2c(c1)OCCO2)N1CCCCC1
inactive: [1] | [2] | [3] | [4]

CCCCCC(O)CCCC(=O)O (stereo unspecified)
inactive: [1] | [2] | [3] | [4]

c1ccc(C2CN3CCSC3=N2)cc1 (stereo unspecified)
inactive: [1] | [2] | [3] | [4]

Cc1cccc(C(=O)NCN2CCN(c3ccccc3C#N)CC2)c1
inactive: [1] | [2] | [3] | [4]

N[C@H](C(=O)O)[C@H]1C[C@@H]1C(=O)O
inactive: [1] | [2] | [3] | [4]

COc1cc(CC(=O)O)ccc1O
inactive: [1] | [2] | [3] | [4]

C=CCn1c(=O)c2c(nc(-c3ccc(S(=O)(=O)O)cc3)n2C)n(C)c1=O
inactive: [1] | [2] | [3] | [4]

CC#CCOC(=O)c1c(C)nc2sc3c(c2c1N)CCC(O)C3 (stereo unspecified)
inactive: [1] | [2] | [3] | [4]

CC(/C=C/c1cccc(Oc2ccc(F)cc2)c1)N(O)C(N)=O (stereo unspecified)
inactive: [1] | [2] | [3] | [4]

NC(=O)c1cc[n+](CC2=C(C(=O)O)N3C(=O)[C@@H](NC(=O)[C@@H](c4ccccc4)S(=O)(=O)[O-])[C@H]3SC2)cc1
inactive: [1] | [2] | [3] | [4]

Cc1ccc([N+](=O)[O-])cc1S(=O)(=O)N(C)C
inactive: [1] | [2] | [3] | [4]

CC(N)(Cc1ccc(O)c(O)c1)C(=O)O (stereo unspecified)
inactive: [1] | [2] | [3] | [4]
